Screening results deposited in PubChem BioAssay by several laboratories.
CYP2C9 inhib – blockers of cytochrome P450 2C9 activity – biochemical, luminescence, ADME assay, primary screen. inhibition, % at 5 µM. CYP2C9 Supersomes, luciferin-H conversion. actives 20% (n = 96,000). P11712;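 active = blocking of liver enzyme CYP2C9 beyond about 50% at 5 µM, limit read from the data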
CYP2C9 activ – human CYP2C9 activators, primary screen, biochemical, luminescence; AID 1024, 2008; Cytochrome P450 2C9 (Homo sapiens), P11712; recombinant CYP2C9, luciferin-H conversion; stronger effect = higher value; factor 1 = untreated enzyme, 0 = blocked; actives 1.4% (n = 96,000); activation factor at 5 µM;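 active = activation factor of 2 or more for CYP2C9 at a 5 µM dose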
sEH act – soluble epoxide hydrolase activators, primary screen, biochemical, human sEH; Bifunctional epoxide hydrolase 2 (Homo sapiens), P34913; purified human sEH enzymatic activity, activator screen; activation, % at 2 µM; actives 0.04% (n = 91,000); AID 717, 2007; in the data active = activation above about 37%
Target sequence (P34913 whole entry, looked up): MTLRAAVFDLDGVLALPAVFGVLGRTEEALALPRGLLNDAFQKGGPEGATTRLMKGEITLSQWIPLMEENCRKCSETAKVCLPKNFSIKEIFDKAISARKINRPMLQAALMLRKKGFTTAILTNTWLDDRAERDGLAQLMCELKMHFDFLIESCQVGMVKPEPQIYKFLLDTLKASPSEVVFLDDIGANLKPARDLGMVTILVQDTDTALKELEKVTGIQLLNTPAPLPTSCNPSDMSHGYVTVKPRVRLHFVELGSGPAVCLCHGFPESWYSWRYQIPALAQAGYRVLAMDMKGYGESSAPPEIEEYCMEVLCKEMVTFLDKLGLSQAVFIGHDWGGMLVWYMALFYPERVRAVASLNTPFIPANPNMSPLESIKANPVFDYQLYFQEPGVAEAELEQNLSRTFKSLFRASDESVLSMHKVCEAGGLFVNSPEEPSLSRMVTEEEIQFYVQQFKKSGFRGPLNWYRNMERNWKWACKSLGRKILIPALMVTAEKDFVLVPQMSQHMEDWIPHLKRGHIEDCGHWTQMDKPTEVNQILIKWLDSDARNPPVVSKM
sEH inh – soluble epoxide hydrolase inhibitors, primary screen, biochemical, human sEH; actives 0.34% (n = 91,000); Bifunctional epoxide hydrolase 2 (Homo sapiens), P34913; inhibition, % at 2 µM; recombinant human sEH enzymatic activity assay; in the data active = inhibition above about 80%
CYP2C19 act – human CYP2C19 activators, primary screen, biochemical, luminescence | Cytochrome P450 2C19 (Homo sapiens), P33261 | recombinant CYP2C19, luciferin-H EGE luminescence; stronger effect = higher value; 0 = fully inhibited enzyme, 1 = untreated enzyme | activation factor at 5 µM | 96,000 tested, under 10 active;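 active = activation factor of at least 2 at 5 µM in the primary screen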
CYP2C19 inhib – blockers of cytochrome P450 2C19 activity – biochemical, luminescence, ADME assay, primary screen; CYP2C19 Supersomes, luciferin-H EGE luminescence, 30 min; inhibition, % at 5 µM; actives 21% (n = 96,000);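 active = CYP2C19 inhibition above a set limit at 5 µM in the primary screen, cut at about 50% in these data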
Numbers stand for hits; n = inactive; x = no result shown. Rows were chosen to be rich in hits. Some 27% of all compounds tested hit in one or more screens of this group.

SMILES	CYP2C9 inhib	CYP2C9 activ	sEH act	sEH inh	CYP2C19 act	CYP2C19 inhib
CC(NC(=O)Cc1ccc(F)cc1)C(c1cccs1)N1CCN(C)CC1 (stereo not given)	x	x	n	n	x	x
CCCC1=C(C(=O)OCC)C(c2ccc(O)cc2)n2ncnc2N1 (stereo not given)	93	n	n	n	n	n
Cc1cccc2cc(CN(CC3CCCO3)C(=O)c3ccco3)c(=O)[nH]c12 (stereo not given)	n	n	n	n	n	n
CN(C(=O)c1ccccc1Cl)C1CCCCC1	n	n	n	n	n	75
CC1(C)CC(=O)N(CC(=O)NCc2ccc(F)cc2)c2ccccc2S1(=O)=O	n	n	x	x	n	62
Cc1cc(NC(=O)COC(=O)c2cccc(S(=O)(=O)N3CCOCC3)c2)no1	n	n	n	n	n	n
COc1ccc(Nc2nc(N)nc(CN3CCC(Cc4ccccc4)CC3)n2)cc1	n	n	x	x	n	n
Cc1c(C(=O)NCc2ccccc2)c(-c2ccccc2)nn1-c1ccccc1	n	n	n	n	n	n
Cn1c(=O)oc2cc(S(=O)(=O)N3CCc4ccccc4C3)ccc21	n	n	n	n	n	52
COc1ccc(-c2n[nH]c(C)c2-c2ccc(Cl)cc2)c(O)c1	n	n	n	n	n	63.3
O=C1NN(c2ccccc2)C(=O)C2C3C=CC(C4CC34)C12 (stereo not given)	n	n	n	n	n	n
O=C1CSC(c2nn(-c3ccccc3)cc2-c2cc3ccccc3oc2=O)N1Cc1ccco1 (stereo not given)	84	n	n	n	n	55
CCOC(=O)C1=C(CSc2nc(C)cc(C)c2C#N)OC(N)=C(C#N)C1c1cccs1 (stereo not given)	n	n	n	n	n	85.6
Cc1cc(NC(=O)CCC2CCCCC2)no1	x	x	n	n	x	x
CC(C)(Oc1ccc(Cl)cc1)C(=O)NCc1ccncc1	98.3	n	n	n	n	99.4
Cn1cc(S(=O)(=O)N2CCc3ccccc3C2)c(=O)n(C)c1=O	n	n	n	n	n	n
O=C(/C=C/c1ccccc1)N1CCN(CC(O)COc2ccccc2)CC1 (stereo not given)	n	n	n	n	n	n
CCOC(=O)CC(=O)CSc1ccc2nnc(-c3cccc(F)c3)n2n1	n	n	n	n	n	n
COc1ccc(OC)c(C(c2nnnn2Cc2ccccc2)N2CCN(C3CCCCC3)CC2)c1 (stereo not given)	n	n	x	x	n	n
CCOCCNC(=O)c1ccc2c3c(cccc13)CC2	n	3.4	n	n	n	n
CC(=O)Nc1ccc(-c2nnc(SCC(=O)c3ccc4c(c3)Cc3ccccc3-4)n2C)cc1	n	n	n	n	n	n
CCc1ccc(NC(=O)CCn2c(=O)oc3ccccc32)cc1	57.6	n	x	x	n	n
COc1ccc(C(C(=O)NC2CCCC2)N(C(=O)c2ccoc2C)c2ccc(C)cc2)cc1 (stereo not given)	73	n	n	n	n	50
CC(C)n1c(CN2CCN(C)CC2)nc2c1c(=O)n(C)c(=O)n2C	x	x	n	n	x	x
Cc1ccc(S(=O)(=O)c2cccc(S(=O)(=O)N3CCCC3)c2)cc1S(=O)(=O)N1CCCC1	n	n	x	x	n	51.7
SMILES	CYP2C9 inhib	CYP2C9 activ	sEH act	sEH inh	CYP2C19 act	CYP2C19 inhib
N#Cc1nc(COc2ccc(F)cc2)oc1NCCCn1ccnc1	88	n	n	n	n	96
Cc1ccc2nc(Nc3ccc4[nH]c(=O)[nH]c4c3)c(-n3nc(C)cc3C)nc2c1	n	n	n	n	n	n
CCN(CC)Cc1c(CC(C)C)oc(C)c1C(=O)O	n	n	n	n	n	n
CCc1ccc(N2CC(C(=O)Nc3ccccc3F)CC2=O)cc1 (stereo not given)	82	n	x	x	n	n
C=CCNc1nc(-c2ccccc2)c(C(=O)OCC)cc1C#N	n	n	n	n	n	n
COc1ccc2nc(-c3ccco3)c(-c3ccco3)nc2c1	56	n	n	n	n	n
CCOC(=O)CSC1=C(C#N)C(C)C2=C(CCCC2=O)N1 (stereo not given)	n	n	n	n	n	94
COc1ccc(NCc2nnc(SCC(=O)Nc3cccc(C)c3)o2)cc1	59	n	n	n	n	72
O=C(NC1CCCCC1)C(c1ccccc1)N(C(=O)c1cccs1)c1ccc2c(c1)OCO2 (stereo not given)	n	n	n	n	n	n
COCCn1nnnc1C(c1cc(OC)ccc1OC)N1CCc2ccccc2C1 (stereo not given)	n	n	x	x	n	59
Cc1ccc(C(c2nnnn2CCc2ccccc2)N2CCC(C)CC2)cc1 (stereo not given)	x	x	n	n	x	x
CCOC(=O)c1cccnc1SCc1cc(=O)n2ccccc2n1	n	n	x	x	n	n
CCS(=O)(=O)Nc1ccc(C(=O)OC)cc1	69	n	n	n	n	64
Clc1ccc(-c2cc(COc3ccc4ccccc4c3)no2)cc1	n	n	n	n	n	n
Cc1nn(-c2ccccc2)c(C)c1/C=N/NC(=O)c1cc(C(C)(C)C)[nH]n1	58	n	n	n	n	n
Oc1ccc(-c2cn3c(n2)SCC3)cc1O	n	n	n	n	n	n
O=C(Cn1nc(C(F)(F)F)c2c1CCCCC2)N1CCOCC1	n	n	n	n	n	n
COCCn1nnnc1CN(CCc1ccc(OC)c(OC)c1)Cc1cc2ccc(C)cc2[nH]c1=O	61	n	n	n	n	59
O=C(Cn1ncc2c(=O)oc3ccccc3c21)NCCN1CCN(c2ccccc2F)CC1	n	n	x	x	n	n
COc1ccc(-c2csc(NC(=O)C3CCCCN3S(=O)(=O)c3ccccc3)n2)cc1 (stereo not given)	88	n	n	n	n	n
COc1ccc(N2CCN(Cc3nc(N)nc(Nc4ccc(C)c(Cl)c4)n3)CC2)cc1	68	n	n	n	n	59
CC(C)Oc1ccc(C(=O)Nc2ccccc2N2CCCC2)cc1	n	n	n	n	n	n
CCOC(=O)Cc1csc(NC(=S)NC(=O)c2ccccc2C)n1	n	n	n	n	n	n
COc1ccc(NS(=O)(=O)c2ccc3oc(SC4CCOC4=O)nc3c2)cc1 (stereo not given)	100.3	n	n	n	n	97.2
CCOc1cc(C)ccc1OCc1nnc(SCC(=O)c2cccc([N+](=O)[O-])c2)n1C	n	n	n	n	n	n
COc1cc(CNc2cc(C)ccc2C)cc(OC)c1OC	82	n	n	n	n	98
CCCNC(=S)Nc1ccc2nc(-c3ccccn3)c(-c3ccccn3)nc2c1	n	n	n	n	n	n
COc1ccc2[nH]c(C)c(CCN3C(=O)C4CC=CCC4C3=O)c2c1 (stereo not given)	58	n	n	n	n	97
